# Values joined by “and” are separate entries in the source; they are usually repeats but may differ in a detail not shown here. Identical values can stand only once. Records with an inconclusive call do not appear. Some compounds were tested as several samples or in several runs, with calls that do not always agree. Active and inactive are the calls of the source. Rule for the calls, unless noted: active = hit-call score of the fitted dose curve at least 0.9, where 1 is the maximum; inactive = score below 0.9.
# How the values were obtained:
# [1] = CCTE_Mundy_HCI_hNP1_Pro_ResponderAvgInten: CCTE's Proliferation Assay in human neuroprogenitor cells, Mundy Lab (AID 2284224; active = hit-call score of the fitted dose curve at least 0.9, where 1 is the maximum;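 note: human neural progenitor cells hNP1 derived from WA09 embryonic stem cells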)
# Summary of the method: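 Proliferation read as average intensity of BrdU-positive cells, imaged at 26.25 h post-dosing: chemical exposure started after 40–44 h culture, BrdU during final 4 h, paraformaldehyde fixation. Positive-direction fit relative to DMSO.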
# [2] = BSK_BT_PBMCCytotoxicity: PBMC Cytotoxicity Assessment in the BioMAP Diversity Plus: BT Assay (AID 2284225); conditions: primary human B cells with PBMC;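 note: PBMC viability measured by Alamar Blue dye reduction fluorescence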
# Summary of the method: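 Viability by Alamar Blue reduction (6 h, ex/em 546/580 nm) after 90 h culture of SEB/TSST-1-activated PBMC (20 ng/mL each) given compound 1 h before activation. DMSO served as baseline for curve fitting.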
# [3] = read-out: Secreted IgG (sIgG), gene 3500; experiment: BSK_BT_sIgG: BioMAP Diversity Plus: BT Assay for Secreted IgG (sIgG) Biomarker Activity (AID 2284226); conditions: primary human B cells with PBMC
# Summary of the method: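 Cells (B cells with peripheral blood mononuclear cells) are dosed, cultured 24 h, then supernatant IgG is measured by ELISA. DMSO serves as negative control; curves are fitted for signal increase.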
# [4] = BSK_BT_Bcell_Proliferation: Viability Assessment in the BioMAP Diversity Plus: BT Assay for B cell Proliferation (AID 2284227); conditions: primary human B cells with PBMC
# Summary of the method: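 Human B cells co-cultured with PBMC were dosed with test chemicals and relative cell number was quantified by SRB staining at 72 h. Cells were fixed in 10% TCA, stained with 0.1% SRB and read at 560 nm. Activity was fitted in the positive direction against DMSO.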
# [5] = read-out: Interleukin 6 (IL6), IL6 (gene 3569); experiment: BSK_BT_xIL6: BioMAP Diversity Plus: BT Assay for Interleukin 6 (IL6) Biomarker Activity (AID 2284228); conditions: primary human B cells with PBMC
# Summary of the method: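 Secreted IL-6 in the primary human B cell plus PBMC system, measured by Luminex at 24 h post-chemical, DMSO as baseline. Alamar Blue viability: 75,000 cells/well, chemical 1 h before SEB/TSST-1 (20 ng/mL each), 90 h, then 6 h dye.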
# [6] = read-out: Interleukin 17A (IL17A), IL17A (gene 3605); experiment: BSK_BT_xIL17A: BioMAP Diversity Plus: BT Assay for Interleukin 17A (IL17A) Biomarker Activity (AID 2284229); conditions: primary human B cells with PBMC
# Summary of the method: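 Luminex xMAP quantification of secreted IL-17A after 24 h chemical exposure of a primary human B cell/PBMC co-culture. Signal increases fitted relative to DMSO negative control.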
# [7] = read-out: Tumor necrosis factor (Homo sapiens) (UniProt P01375); experiment: BSK_BT_xTNFa: BioMAP Diversity Plus: BT Assay for Tumor necrosis factor alpha (TNF-alpha) Biomarker Activity (AID 2284230); conditions: primary human B cells with PBMC
# Summary of the method: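 B cells with PBMC in co-culture, dosed and sampled at 24 h; secreted TNF-alpha measured by Luminex xMAP bead assay. Activity fitted in the gain direction against DMSO as negative control and baseline.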
# [8] = CCTE_Mundy_HCI_Cortical_Synap_Neur_Matur_NeuriteCount: CCTE's Synaptogenesis and Neurite Maturation Assay in rat cortical cells for Neurite Count, Mundy Lab (AID 2284222);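 note: exposure from day 7 to day 12 in vitro with readout at day 12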
# Summary of the method: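 Rat primary cortical cells; AraC added at DIV 5, chemicals dosed with media change at DIV 7 through DIV 12. MAP2/synaptophysin/Hoechst immunostaining, high-content imaging of neurite number; fitted relative to DMSO.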
# [9] = CCTE_Mundy_HCI_Cortical_Synap_Neur_Matur_CellBodySpotCount: CCTE's Synaptogenesis and Neurite Maturation Assay in rat cortical cells for Cell Body Spot Count, Mundy Lab (AID 2284223)
# Summary of the method: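 High-content imaging counts synaptophysin puncta on neuronal cell bodies per neuron after MAP2/synaptophysin immunostaining. Rat primary cortical cells, glia arrested with AraC at DIV 5, were exposed DIV 7–12; signal decrease measured against DMSO.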
# [10] = CCTE_Mundy_HCI_hN2_NOG_NeuriteCount: CCTE's Neurite Outgrowth Assay in human hN2 cells for Neurite Count, Mundy Lab (AID 2284219; active = hit-call score of the fitted dose curve at least 0.9, where 1 is the maximum)
# Summary of the method: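 In this morphology assay, hNP1-derived neurons received test chemical 2 h post-plating and were fixed two days later in warm paraformaldehyde/sucrose containing Hoechst 33342. Neurites, labelled by rabbit anti-βIII-tubulin (1:800) and Alexa Fluor-488 (1:500), were counted automatically.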
# Chain of Tumor necrosis factor (Homo sapiens) (P01375 whole entry, looked up): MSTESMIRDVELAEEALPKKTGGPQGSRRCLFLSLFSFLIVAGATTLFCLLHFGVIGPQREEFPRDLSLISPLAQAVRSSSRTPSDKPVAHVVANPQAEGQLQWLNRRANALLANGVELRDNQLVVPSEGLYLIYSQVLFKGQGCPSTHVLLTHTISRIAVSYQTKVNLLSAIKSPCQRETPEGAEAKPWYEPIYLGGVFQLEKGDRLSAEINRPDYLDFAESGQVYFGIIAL
structure (smiles),measurement,setting,value
CC(C)(C)C(=O)CC(=O)C(F)(F)C(F)(F)C(F)(F)F,outcome,[1],inactive
same,outcome,[2],inactive
same,outcome,[3],inactive
same,outcome,[4],inactive
same,outcome,[5],inactive
same,outcome,[6],inactive
same,outcome,[7],inactive
Oc1ccc(Nc2ccccc2)cc1,AC50,[2],16.7 µM (active)
same,AC50,[3],13.4 µM (active)
same,AC50,[4],22.5 µM (active)
same,AC50,[5],20 µM (active)
same,AC50,[6],14.3 µM (active)
O=C(CC(=O)C(F)(F)C(F)(F)F)C(F)(F)F,outcome,[2],inactive
same,outcome,[3],inactive
same,outcome,[4],inactive
same,outcome,[5],inactive
same,outcome,[6],inactive
O=C(O)C(F)(F)C(F)(F)C(F)(F)C(F)(F)F,outcome,[2],inactive
same,outcome,[3],inactive
same,outcome,[4],inactive
same,outcome,[5],inactive
same,outcome,[6],inactive
Cc1ccc(S(=O)(=O)OCC(F)(F)C(F)(F)C(F)(F)C(F)(F)C(F)(F)C(F)F)cc1,outcome,[2],inactive
same,AC50,[3],41.7 µM (active)
same,outcome,[3],inactive
same,outcome,[4],inactive
same,outcome,[5],inactive
same,outcome,[6],inactive
OCCCC(F)(F)C(F)(F)C(F)(F)C(F)(F)C(F)(F)C(F)(F)C(F)(F)F,AC50,[2],20.4 µM (active) and 20.1 µM (active)
same,AC50,[3],18.3 µM (active) and 48.6 µM (active)
same,AC50,[4],23.6 µM (active) and 20.6 µM (active)
same,AC50,[5],21 µM (active) and 25.9 µM (active)
same,AC50,[6],18.8 µM (active) and 36.4 µM (active)
COC(=O)CCC(F)(F)C(F)(F)C(F)(F)C(F)(F)F,outcome,[2],inactive
same,outcome,[3],inactive
same,outcome,[4],inactive
same,outcome,[5],inactive
same,outcome,[6],inactive
FC(F)(F)C(F)(F)C(F)(F)C(F)(F)C(F)(F)CCI,outcome,[2],inactive
same,outcome,[3],inactive
same,outcome,[4],inactive
same,outcome,[5],inactive
same,outcome,[6],inactive
O=C(O)C(F)(F)C(F)(F)OC(F)(F)F,outcome,[1],inactive
same,outcome,[2],inactive
same,outcome,[3],inactive
same,outcome,[4],inactive
same,outcome,[5],inactive
same,outcome,[6],inactive
same,outcome,[7],inactive
FC(F)(F)C(F)(F)C(F)(F)CI,outcome,[2],inactive
same,outcome,[3],inactive
same,outcome,[4],inactive
same,outcome,[5],inactive
same,outcome,[6],inactive
CCCCNc1ccccc1,outcome,[2],inactive
same,outcome,[3],inactive
same,outcome,[4],inactive
same,outcome,[5],inactive
same,outcome,[6],inactive
FC(F)(F)C(F)(F)CNCC(F)(F)C(F)(F)F,outcome,[2],inactive
same,outcome,[3],inactive
same,outcome,[4],inactive
same,outcome,[5],inactive
same,outcome,[6],inactive
N=C(N)C(F)(F)C(F)(F)C(F)(F)C(F)(F)C(F)(F)C(F)(F)C(F)(F)F,outcome,[1],inactive
same,AC50,[2],44.7 µM (active)
same,outcome,[2],inactive
same,AC50,[3],44.4 µM (active)
same,outcome,[3],inactive
same,AC50,[4],45.4 µM (active)
same,outcome,[4],inactive
same,AC50,[5],46 µM (active)
same,outcome,[5],inactive
same,AC50,[6],44.2 µM (active)
same,outcome,[6],inactive
same,AC50,[7],45.5 µM (active)
same,outcome,[7],inactive
C=C(C)C(=O)OCC(F)(F)C(F)(F)C(F)(F)F,outcome,[1],inactive
same,outcome,[2],inactive
same,outcome,[3],inactive
same,AC50,[4],2.27 µM (active)
same,outcome,[4],inactive
same,outcome,[5],inactive
same,outcome,[6],inactive
FC(F)(F)C(F)(F)C(F)(F)C(F)(F)C(F)(F)C(F)(F)C(F)(F)C(F)(F)CCS,outcome,[1],inactive
same,outcome,[2],inactive
same,outcome,[3],inactive
same,outcome,[4],inactive
same,outcome,[5],inactive
same,outcome,[6],inactive
same,outcome,[7],inactive
O=S(=O)(OCC(F)F)C(F)(F)F,outcome,[2],inactive
same,outcome,[3],inactive
same,outcome,[4],inactive
same,outcome,[5],inactive
same,outcome,[6],inactive
CC(=O)Nc1ccc(N=Nc2cc(C)ccc2O)cc1,outcome,[2],inactive
same,AC50,[3],9.61 µM (active)
same,outcome,[4],inactive
same,AC50,[5],0.016 µM (active)
same,outcome,[6],inactive
CCc1c(Br)c(Br)c(Br)c(Br)c1Br,outcome,[2],inactive
same,outcome,[3],inactive
same,outcome,[4],inactive
same,outcome,[5],inactive
same,outcome,[6],inactive
O=C(Cl)C(F)(F)C(F)(F)C(F)(F)C(F)(F)C(F)(F)C(F)(F)C(F)(F)C(F)(F)F,outcome,[2],inactive
same,outcome,[3],inactive
same,outcome,[4],inactive
same,outcome,[5],inactive
same,outcome,[6],inactive
C=CC/C=C/C/C=C/C/C=C/C,outcome,[2],inactive
same,outcome,[3],inactive
same,outcome,[4],inactive
same,outcome,[5],inactive
same,outcome,[6],inactive
O=C(O)C(F)(F)C(F)(F)C(F)(F)C(F)(F)C(F)(F)C(F)(F)C(F)(F)C(F)(F)C(F)(F)C(F)F,AC50,[2],22.9 µM (active)
same,outcome,[2],inactive
same,outcome,[3],inactive
same,AC50,[4],16.4 µM (active)
same,outcome,[4],inactive
same,outcome,[5],inactive
same,outcome,[6],inactive
same,outcome,[7],inactive
CC(CCl)OP(=O)(OC(C)CCl)OC(C)CCl (configuration not stated),outcome,[8],inactive
same,outcome,[9],inactive
same,outcome,[1],inactive
same,outcome,[2],inactive
same,outcome,[3],inactive
same,outcome,[4],inactive
same,outcome,[5],inactive
same,outcome,[6],inactive
CCCCCCCCCCCCCCCC[N+](C)(C)Cc1ccccc1,AC50,[2],5.2 µM (active)
same,AC50,[3],0.274 µM (active)
same,AC50,[4],2.44 µM (active)
same,AC50,[5],9.92 µM (active)
same,AC50,[6],2.84 µM (active)
OC[C@@H](O)[C@@H](O)[C@H](O)[C@@H](O)CO,outcome,[10],inactive
same,outcome,[9],inactive
same,outcome,[1],inactive
OCC(F)(F)C(F)(F)C(F)(F)C(F)(F)C(F)(F)C(F)(F)F,AC50,[2],41 µM (active)
same,outcome,[2],inactive
same,AC50,[3],43.9 µM (active)
same,outcome,[3],inactive
same,AC50,[4],47.7 µM (active)
same,outcome,[4],inactive
same,outcome,[5],inactive
same,outcome,[6],inactive
O=C(O)C(F)(F)C(F)(F)C(F)(F)F,outcome,[1],inactive
same,outcome,[2],inactive
same,outcome,[3],inactive
same,outcome,[4],inactive
same,outcome,[5],inactive
same,outcome,[6],inactive
CCCCCCC(C)OC(=O)CCCCC(=O)OC(C)CCCCCC (configuration not stated),outcome,[2],inactive
same,outcome,[3],inactive
same,outcome,[4],inactive
same,outcome,[5],inactive
same,outcome,[6],inactive
O=C(O)C(F)(OC(F)(F)C(F)(OC(F)(F)C(F)(OC(F)(F)C(F)(F)C(F)(F)F)C(F)(F)F)C(F)(F)F)C(F)(F)F (configuration not stated),outcome,[2],inactive
same,outcome,[3],inactive
same,outcome,[4],inactive
same,outcome,[5],inactive
same,outcome,[6],inactive
FC(F)(F)C(F)(F)C(F)(F)C(F)(F)C(F)(F)C(F)(F)CCS,outcome,[2],inactive
same,outcome,[3],inactive
same,outcome,[4],inactive
same,outcome,[5],inactive
same,outcome,[6],inactive
FC(F)(I)C(F)(F)C(F)(F)C(F)(F)I,AC50,[2],49.7 µM (active) and 47.7 µM (active) and 47.2 µM (active)
same,AC50,[3],45.7 µM (active) and 46.4 µM (active) and 56.3 µM (active)
same,AC50,[4],52.2 µM (active) and 54.9 µM (active) and 48.7 µM (active)
same,AC50,[5],46.3 µM (active) and 55.2 µM (active) and 45.9 µM (active)
same,AC50,[6],42.1 µM (active) and 50.4 µM (active) and 39.2 µM (active)
O[Si](c1ccccc1)(c1ccccc1)c1ccccc1,outcome,[2],inactive
same,AC50,[3],14.1 µM (active)
same,AC50,[4],27.3 µM (active)
same,outcome,[5],inactive
same,AC50,[6],28.9 µM (active)
C=CC(=O)OCC(F)(F)C(F)(F)C(F)(F)C(F)(F)C(F)(F)C(F)(F)C(F)(F)F,AC50,[2],14 µM (active)
same,outcome,[2],inactive
same,outcome,[3],inactive
same,outcome,[4],inactive
same,outcome,[5],inactive
same,outcome,[6],inactive
CCN(CC)c1ccc2c(C)cc(=O)oc2c1,outcome,[2],inactive
same,AC50,[3],28.3 µM (active)
same,outcome,[4],inactive
same,AC50,[5],10.9 µM (active)
same,outcome,[6],inactive
C=C(C)C(=O)OCC(F)(F)C(F)(F)C(F)(F)C(F)(F)C(F)(F)C(F)(F)C(F)(F)F,outcome,[2],inactive
same,outcome,[3],inactive
same,outcome,[4],inactive
same,outcome,[5],inactive
same,outcome,[6],inactive
FC(F)(F)C(F)(F)C(F)(F)C(F)(F)C(F)(F)C(F)(F)C(F)(F)C(F)(F)F,outcome,[1],inactive
same,outcome,[2],inactive
same,outcome,[3],inactive
same,outcome,[4],inactive
same,outcome,[5],inactive
same,outcome,[6],inactive

# Reference: PubChem BioAssay (EPA / NIEHS)
